Laboratory results taken from the supplement of paper PMC11732987, “Enantioselective OTUD7B fragment discovery through chemoproteomics screening and high-throughput optimisation” (Communications Chemistry, 2025).

Tests used:
Experiment in all cases: log2 ratio of Biotin-Ahx-Ub-VS probe labelling (fragment/DMSO); higher = less target engagement (more negative = stronger competition), active = hit call of the paper (q ≤ 0.05, log2 ratio ≤ -1)
Settings in all cases: compound concentration: 200 uM; treatment time: 3 h
USP34 = USP34 (UniProt Q70CQ2)
Sequence of USP34 (Q70CQ2 whole entry, the tested form may be a part): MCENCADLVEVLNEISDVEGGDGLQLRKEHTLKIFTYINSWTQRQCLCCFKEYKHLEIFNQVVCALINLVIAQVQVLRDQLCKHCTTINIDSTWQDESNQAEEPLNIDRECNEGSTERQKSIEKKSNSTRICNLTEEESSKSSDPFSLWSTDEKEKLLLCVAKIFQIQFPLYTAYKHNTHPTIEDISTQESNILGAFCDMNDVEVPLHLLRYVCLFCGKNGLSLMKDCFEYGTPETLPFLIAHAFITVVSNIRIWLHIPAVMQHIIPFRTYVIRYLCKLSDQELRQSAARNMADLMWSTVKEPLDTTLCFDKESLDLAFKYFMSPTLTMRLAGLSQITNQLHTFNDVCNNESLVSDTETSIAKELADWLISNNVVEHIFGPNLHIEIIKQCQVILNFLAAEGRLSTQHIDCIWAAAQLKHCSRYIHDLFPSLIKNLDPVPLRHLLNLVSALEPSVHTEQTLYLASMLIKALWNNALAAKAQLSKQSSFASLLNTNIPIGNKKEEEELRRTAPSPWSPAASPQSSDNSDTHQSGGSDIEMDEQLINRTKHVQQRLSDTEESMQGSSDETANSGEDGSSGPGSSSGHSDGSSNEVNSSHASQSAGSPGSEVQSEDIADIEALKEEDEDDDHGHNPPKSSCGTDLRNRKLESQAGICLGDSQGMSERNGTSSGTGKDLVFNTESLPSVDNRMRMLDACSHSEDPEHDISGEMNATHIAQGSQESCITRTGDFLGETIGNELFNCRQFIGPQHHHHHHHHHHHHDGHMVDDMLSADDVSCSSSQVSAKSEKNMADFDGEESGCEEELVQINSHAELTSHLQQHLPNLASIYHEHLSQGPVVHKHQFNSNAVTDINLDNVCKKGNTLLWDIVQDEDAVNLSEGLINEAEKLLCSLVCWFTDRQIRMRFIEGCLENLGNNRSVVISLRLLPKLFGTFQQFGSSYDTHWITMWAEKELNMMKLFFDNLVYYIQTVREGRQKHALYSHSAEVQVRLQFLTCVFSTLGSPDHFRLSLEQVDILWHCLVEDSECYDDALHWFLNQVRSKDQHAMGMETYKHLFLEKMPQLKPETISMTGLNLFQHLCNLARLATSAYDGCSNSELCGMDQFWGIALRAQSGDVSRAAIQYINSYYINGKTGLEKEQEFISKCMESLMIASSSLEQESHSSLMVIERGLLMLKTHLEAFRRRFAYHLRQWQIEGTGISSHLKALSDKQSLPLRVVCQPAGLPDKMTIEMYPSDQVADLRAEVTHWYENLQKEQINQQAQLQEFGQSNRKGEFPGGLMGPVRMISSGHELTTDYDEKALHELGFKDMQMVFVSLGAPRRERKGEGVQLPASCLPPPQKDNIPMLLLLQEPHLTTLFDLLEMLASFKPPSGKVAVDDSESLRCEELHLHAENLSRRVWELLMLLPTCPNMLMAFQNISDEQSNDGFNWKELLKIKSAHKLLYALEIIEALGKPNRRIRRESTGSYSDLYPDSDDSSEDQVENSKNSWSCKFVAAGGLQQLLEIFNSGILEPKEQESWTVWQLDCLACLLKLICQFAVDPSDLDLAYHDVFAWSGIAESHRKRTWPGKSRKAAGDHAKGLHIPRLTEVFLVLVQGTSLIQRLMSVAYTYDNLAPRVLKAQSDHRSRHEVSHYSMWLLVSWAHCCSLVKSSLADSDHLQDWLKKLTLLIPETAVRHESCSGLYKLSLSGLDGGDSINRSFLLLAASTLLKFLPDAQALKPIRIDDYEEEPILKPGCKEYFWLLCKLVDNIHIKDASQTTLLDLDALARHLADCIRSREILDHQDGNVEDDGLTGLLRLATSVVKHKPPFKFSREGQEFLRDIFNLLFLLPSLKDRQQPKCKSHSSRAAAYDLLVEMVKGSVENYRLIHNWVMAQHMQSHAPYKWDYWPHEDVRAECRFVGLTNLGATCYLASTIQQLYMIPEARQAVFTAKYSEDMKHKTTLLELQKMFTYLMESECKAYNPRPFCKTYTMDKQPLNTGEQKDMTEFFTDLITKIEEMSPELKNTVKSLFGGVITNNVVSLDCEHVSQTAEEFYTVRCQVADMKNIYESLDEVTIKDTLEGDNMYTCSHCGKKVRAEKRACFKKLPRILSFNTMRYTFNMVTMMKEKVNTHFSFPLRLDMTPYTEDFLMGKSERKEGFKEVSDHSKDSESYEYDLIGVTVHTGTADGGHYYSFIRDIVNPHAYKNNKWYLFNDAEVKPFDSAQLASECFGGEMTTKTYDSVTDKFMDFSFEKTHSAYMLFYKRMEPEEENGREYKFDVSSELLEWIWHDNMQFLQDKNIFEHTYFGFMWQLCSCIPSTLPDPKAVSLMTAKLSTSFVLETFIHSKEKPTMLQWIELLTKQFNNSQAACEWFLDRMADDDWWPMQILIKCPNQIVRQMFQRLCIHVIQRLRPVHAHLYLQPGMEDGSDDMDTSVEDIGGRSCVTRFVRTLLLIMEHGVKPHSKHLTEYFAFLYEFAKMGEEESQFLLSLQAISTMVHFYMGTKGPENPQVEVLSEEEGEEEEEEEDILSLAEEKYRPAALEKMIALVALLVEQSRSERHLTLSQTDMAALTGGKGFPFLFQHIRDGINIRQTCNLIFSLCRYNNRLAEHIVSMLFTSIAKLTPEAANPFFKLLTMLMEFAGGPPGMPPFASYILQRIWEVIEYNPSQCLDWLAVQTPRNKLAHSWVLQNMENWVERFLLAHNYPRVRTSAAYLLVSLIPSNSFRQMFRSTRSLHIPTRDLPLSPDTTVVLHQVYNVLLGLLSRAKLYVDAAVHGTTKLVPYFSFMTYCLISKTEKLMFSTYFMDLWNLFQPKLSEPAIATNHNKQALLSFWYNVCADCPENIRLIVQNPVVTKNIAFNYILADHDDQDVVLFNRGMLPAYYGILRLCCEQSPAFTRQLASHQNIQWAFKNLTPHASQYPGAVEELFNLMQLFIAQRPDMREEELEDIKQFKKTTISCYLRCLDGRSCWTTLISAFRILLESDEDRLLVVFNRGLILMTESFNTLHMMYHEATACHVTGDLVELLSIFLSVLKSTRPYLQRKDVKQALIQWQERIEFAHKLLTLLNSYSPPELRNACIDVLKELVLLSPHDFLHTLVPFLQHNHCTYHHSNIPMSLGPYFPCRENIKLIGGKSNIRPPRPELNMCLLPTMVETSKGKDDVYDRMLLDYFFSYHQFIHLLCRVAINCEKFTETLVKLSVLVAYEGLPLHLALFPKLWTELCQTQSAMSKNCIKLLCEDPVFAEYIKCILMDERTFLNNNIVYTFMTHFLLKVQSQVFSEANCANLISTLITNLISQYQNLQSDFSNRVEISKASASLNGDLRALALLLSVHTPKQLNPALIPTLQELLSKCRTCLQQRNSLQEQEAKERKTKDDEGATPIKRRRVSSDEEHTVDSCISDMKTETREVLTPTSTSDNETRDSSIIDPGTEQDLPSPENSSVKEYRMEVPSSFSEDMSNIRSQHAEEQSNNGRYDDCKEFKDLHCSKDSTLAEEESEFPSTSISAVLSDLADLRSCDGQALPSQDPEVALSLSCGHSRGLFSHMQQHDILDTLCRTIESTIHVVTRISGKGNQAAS
In short: (§1)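 Labelled DUBs from HEK293T lysate were NeutrAvidin-enriched, digested with LysC and trypsin, and run by diaPASEF LC-MS/MS. Before that, each 495 µg sample in Tris/CHAPS/IGEPAL buffer with protease inhibitors was treated in triplicate with fragment at 200 µM or vehicle for 3 h, then with Biotin-Ahx-Ub-VS at 0.5 µM final for 1 h. Values are average log2 ratios of fragment over vehicle by unpaired t-test, based on global-median-normalised Spectronaut label-free quantities from proteins with ≥2 unique peptides.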

USP36 = target: T1, USP36 (UniProt Q9P275)
T1 sequence (whole entry): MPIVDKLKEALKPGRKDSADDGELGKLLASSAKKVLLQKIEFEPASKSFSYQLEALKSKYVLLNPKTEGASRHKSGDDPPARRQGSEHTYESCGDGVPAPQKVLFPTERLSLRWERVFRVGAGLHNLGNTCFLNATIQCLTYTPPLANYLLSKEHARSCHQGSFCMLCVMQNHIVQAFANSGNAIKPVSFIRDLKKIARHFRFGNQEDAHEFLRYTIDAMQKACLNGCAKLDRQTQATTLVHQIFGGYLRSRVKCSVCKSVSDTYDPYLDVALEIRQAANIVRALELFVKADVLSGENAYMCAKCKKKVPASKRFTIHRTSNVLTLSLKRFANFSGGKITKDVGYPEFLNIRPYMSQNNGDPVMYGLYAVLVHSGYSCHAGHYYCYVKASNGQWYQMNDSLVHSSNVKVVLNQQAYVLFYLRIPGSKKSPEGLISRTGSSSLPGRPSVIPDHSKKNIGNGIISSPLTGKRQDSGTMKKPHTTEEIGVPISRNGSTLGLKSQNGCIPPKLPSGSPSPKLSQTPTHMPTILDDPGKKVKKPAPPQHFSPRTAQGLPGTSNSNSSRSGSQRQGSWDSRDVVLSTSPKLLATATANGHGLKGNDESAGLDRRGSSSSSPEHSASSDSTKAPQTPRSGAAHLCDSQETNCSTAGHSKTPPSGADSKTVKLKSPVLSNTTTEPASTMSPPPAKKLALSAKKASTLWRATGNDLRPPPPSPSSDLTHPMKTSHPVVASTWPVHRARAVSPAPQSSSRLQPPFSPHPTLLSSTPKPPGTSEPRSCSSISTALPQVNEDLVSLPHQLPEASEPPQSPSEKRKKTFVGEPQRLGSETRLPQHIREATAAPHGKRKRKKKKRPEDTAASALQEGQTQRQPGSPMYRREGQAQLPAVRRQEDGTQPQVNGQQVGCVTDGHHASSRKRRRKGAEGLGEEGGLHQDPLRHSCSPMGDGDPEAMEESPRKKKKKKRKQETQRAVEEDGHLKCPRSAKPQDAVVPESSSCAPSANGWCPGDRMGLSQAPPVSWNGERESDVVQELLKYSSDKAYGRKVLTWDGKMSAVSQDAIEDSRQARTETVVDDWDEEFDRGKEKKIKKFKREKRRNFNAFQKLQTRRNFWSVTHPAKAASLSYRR
In short: as §1

USP38 = target: T2, USP38 (UniProt Q8NB14)
T2 sequence (whole entry): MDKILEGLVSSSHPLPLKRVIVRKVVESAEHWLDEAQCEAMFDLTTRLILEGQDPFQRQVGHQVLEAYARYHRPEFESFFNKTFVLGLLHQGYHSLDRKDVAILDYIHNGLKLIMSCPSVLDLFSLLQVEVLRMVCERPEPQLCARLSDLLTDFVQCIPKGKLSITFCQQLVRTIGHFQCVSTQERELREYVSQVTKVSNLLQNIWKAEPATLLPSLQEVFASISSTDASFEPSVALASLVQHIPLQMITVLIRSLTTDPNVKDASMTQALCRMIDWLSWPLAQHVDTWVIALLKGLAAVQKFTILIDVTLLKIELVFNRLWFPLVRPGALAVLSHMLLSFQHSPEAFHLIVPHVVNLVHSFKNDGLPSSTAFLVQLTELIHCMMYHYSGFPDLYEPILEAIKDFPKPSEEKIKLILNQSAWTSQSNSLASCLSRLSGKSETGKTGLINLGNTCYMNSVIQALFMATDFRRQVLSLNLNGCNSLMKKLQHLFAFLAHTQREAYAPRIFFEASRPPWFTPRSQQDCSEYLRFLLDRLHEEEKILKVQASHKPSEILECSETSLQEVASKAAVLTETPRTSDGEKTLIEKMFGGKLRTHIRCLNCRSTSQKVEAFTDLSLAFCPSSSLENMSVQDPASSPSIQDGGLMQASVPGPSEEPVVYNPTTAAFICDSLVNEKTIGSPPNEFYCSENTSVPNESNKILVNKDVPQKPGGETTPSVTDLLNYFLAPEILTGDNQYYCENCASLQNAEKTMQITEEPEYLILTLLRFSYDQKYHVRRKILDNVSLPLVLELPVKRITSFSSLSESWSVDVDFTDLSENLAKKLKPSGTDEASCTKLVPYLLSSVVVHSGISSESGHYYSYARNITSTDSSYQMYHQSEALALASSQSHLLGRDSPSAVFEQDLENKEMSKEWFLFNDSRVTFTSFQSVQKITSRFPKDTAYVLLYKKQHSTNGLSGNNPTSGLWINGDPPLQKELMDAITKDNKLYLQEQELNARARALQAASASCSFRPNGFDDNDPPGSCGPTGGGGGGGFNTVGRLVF
In short: as §1

USP39 = target: T3, USP39 (UniProt Q53GS9)
T3 sequence (whole entry): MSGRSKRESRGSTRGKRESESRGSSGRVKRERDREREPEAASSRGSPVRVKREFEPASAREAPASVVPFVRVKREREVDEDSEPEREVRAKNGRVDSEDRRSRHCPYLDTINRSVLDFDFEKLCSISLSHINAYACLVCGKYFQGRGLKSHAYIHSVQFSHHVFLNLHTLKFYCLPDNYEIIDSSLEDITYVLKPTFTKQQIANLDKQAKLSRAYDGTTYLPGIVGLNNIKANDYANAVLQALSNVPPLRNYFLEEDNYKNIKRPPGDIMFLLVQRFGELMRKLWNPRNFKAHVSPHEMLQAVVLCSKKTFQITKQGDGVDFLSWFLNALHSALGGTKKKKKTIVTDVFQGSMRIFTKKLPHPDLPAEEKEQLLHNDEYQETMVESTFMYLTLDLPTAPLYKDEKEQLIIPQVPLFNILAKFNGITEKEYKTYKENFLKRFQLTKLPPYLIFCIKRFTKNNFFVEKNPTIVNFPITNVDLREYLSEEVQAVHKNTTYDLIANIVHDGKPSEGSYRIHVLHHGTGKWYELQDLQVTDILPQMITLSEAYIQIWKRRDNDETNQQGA
In short: as §1

USP4 = target: T4, USP4 (UniProt Q13107)
T4 sequence (whole entry): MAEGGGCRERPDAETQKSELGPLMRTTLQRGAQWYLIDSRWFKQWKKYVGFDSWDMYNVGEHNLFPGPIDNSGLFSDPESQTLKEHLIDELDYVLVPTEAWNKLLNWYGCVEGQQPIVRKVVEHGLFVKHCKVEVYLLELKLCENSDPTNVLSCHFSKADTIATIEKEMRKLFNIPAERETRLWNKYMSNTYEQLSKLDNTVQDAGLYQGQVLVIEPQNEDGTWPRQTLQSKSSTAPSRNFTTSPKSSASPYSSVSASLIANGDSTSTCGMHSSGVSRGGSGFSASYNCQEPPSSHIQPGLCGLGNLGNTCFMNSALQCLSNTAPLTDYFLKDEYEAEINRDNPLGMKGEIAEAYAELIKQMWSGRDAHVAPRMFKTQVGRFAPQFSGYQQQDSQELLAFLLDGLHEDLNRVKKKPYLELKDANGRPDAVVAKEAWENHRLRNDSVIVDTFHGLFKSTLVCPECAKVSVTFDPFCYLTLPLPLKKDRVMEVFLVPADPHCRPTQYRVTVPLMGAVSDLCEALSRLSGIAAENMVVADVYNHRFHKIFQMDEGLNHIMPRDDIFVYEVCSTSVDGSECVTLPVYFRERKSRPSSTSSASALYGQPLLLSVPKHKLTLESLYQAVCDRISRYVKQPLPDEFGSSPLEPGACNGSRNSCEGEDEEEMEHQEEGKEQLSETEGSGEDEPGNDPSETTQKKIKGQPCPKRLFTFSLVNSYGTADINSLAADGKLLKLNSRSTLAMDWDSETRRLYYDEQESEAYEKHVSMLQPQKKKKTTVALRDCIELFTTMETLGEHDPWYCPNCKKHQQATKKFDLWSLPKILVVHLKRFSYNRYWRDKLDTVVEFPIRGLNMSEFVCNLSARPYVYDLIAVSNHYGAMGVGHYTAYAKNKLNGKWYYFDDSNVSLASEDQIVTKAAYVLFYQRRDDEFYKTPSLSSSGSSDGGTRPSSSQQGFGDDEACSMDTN
In short: as §1

Measured: log2 ratio of Biotin-Ahx-Ub-VS probe labelling

CN(CCc1ncc(Br)cn1)C(=O)CCl.Cl
inactive: USP34 -0.228 | USP36 -0.122 | USP38 -0.00939 | USP39 0.3 | USP4 -0.0898
